According to PubChem BioAssay (Tox21):
Results filed as inconclusive are left out. Activity calls are given as the source filed them. Calls follow the shape of the full dose curve.

These compounds were tested against Acetylcholinesterase (Homo sapiens) (UniProt P22303) (assay: Acetylcholinesterase (AChE) small molecule antagonists: colormetric cell-based qHTS assay (AID 1347395; also: nearly all actives have a fitted effect of over 30% in size)). Details: SH-SY5Y cells AChE activity, colorimetric (Ellman); series mostly up to 115 µM; activity, negative = inhibition: at the top concentration.
Sequence of Acetylcholinesterase (Homo sapiens) (P22303 whole entry, looked up): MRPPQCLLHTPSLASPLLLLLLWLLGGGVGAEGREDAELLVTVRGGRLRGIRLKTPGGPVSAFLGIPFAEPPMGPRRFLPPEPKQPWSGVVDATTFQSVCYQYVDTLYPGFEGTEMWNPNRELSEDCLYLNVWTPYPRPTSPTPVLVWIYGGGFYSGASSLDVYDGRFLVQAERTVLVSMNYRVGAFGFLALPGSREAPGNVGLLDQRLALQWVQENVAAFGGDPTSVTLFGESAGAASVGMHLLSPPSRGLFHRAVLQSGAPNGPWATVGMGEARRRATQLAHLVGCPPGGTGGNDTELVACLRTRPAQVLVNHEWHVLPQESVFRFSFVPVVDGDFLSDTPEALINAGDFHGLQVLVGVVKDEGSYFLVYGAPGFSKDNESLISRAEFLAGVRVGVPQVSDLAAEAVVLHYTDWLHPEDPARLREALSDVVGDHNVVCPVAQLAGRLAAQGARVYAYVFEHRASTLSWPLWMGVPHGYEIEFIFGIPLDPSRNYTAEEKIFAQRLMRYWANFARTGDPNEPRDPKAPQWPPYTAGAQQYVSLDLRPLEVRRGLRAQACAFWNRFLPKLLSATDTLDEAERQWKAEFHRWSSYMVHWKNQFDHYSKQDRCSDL
Excerpt: National Center for Advancing Translational Sciences [NCATS]
Division of Preclinical Innovation [DPI]
U.S. Environmental Protection Agency [EPA]
National Institutes of Environmental Health Sciences [NIEHS]
National Toxicology Program [NTP]
U.S. Food and Drug Administration [FDA]
Acetylcholinesterase (AChE) is the primary cholinesterase in the body that hydrolyzes a key neurotransmitter, acetylcholine. Inhibition of AChE activity can lead to neurotoxicity. The known inhibitors include organophosphorous pesticides (OP), chemical warfare agents, drugs, and various phytochemicals.
A homogenous cell-based assay using the Amplite Colormetric acetylcholinesterase assay kit (AAT Bioquest, Sunnyvale, CA) was used to evaluate the chemicals in the Tox21 10K library that inhibit AChE activity. The assay uses 5, 5-dithiobis-(2-nitrobenzoic acid) (DTNB) to quantify the thiocholine produced from the hydrolysis of acetylthiocholine by AChE from the SH-SY5Y cells.
Tox21 Assay Protocol Summary:
For the cell-based AChE assay, 2,000 SH-SY5Y cells in 4 uL/well were dispensed into black, clear-bottom 1536-well plates using a Multidrop Combi dispenser (Thermo Scientific, MA). The assay plates were incubated overnight at 37 C to allow cells to attach to the wells, followed by the transfer of 23 nL of compound or DMSO (vehicle control) by a Pintool Station (Wako Automation, CA). The plates were incubated for 30 min at 37 C and 5% CO2, followed by the addition of 4 uL of detection cocktail solution (DTNB, acetylthiocholine) into each well using a Flying Reagent Dispenser (Beckman Coulter, CA) and then 90 min incubation at 37 C.
% is scaled to controls: 0 for no effect and ±100 for the full control effect; potency is read from the fitted curve at half-maximal effect.

| Structure (SMILES) | activity, negative = inhibition | Potency |
| --- | --- | --- |
| CC(=O)c1cc2c(cc1C)C(C)(C)C(C)CC2(C)C (stereo not given) | 2.68% (inactive) | – |
| [O-][Cl+]O | 1.75% (inactive) | – |
| Clc1cccc(SC2CCNCC2)n1 | 0.264% [at 52.9 µM] (inactive) | – |
| O=C(OC1CCCCC1)c1ccccc1C(=O)OC1CCCCC1 | 1.03% (inactive) | – |
| NS(=O)(=O)C(F)(F)C(F)(F)C(F)(F)C(F)(F)C(F)(F)C(F)(F)C(F)(F)C(F)(F)F | -1.7% (inactive) | – |
| C(=NC1CCCCC1)=NC1CCCCC1 | – | inactive |
| CCC(COC(=O)c1cc(OC)c(OC)c(OC)c1)(c1ccccc1)N(C)C (stereo not given) | -10.8% [at 52.9 µM] (inactive) | – |
| CCCCN(N=O)C(=N)N[N+](=O)[O-] | -2.17% (inactive) | – |
| O=C(NC(=O)c1c(F)cccc1F)Nc1cc(Cl)c(Oc2ncc(C(F)(F)F)cc2Cl)c(Cl)c1 | -3.84% (inactive) | – |
| Nc1ccc(N=Nc2ccc(-c3ccc(N=Nc4c(S(=O)(=O)O)cc5cc(S(=O)(=O)O)c(N=Nc6ccccc6)c(O)c5c4N)cc3)cc2)c(N)c1 | 3.4% [at 52.9 µM] (inactive) | – |
| CN(N=O)c1ccc([N+](=O)[O-])cc1 | – | 63.3 µM (active) |
| CC(Cl)Cl | 0.885% (inactive) | – |
| O=C(O)COc1ccc(Cl)cc1 | 1.73% (inactive) | – |
| CC(C)N(C(=O)COc1nnc(C(F)(F)F)s1)c1ccc(F)cc1 | – | 39.9 µM (active) |
| CCOP(=S)(Oc1ccc([N+](=O)[O-])cc1)c1ccccc1 (stereo not given) | 0.921% (inactive) | – |
| COC(C)(C)CCC[C@H](C)C/C=C/C(C)=C/C(=O)OC(C)C | -7.61% (inactive) | – |
| NC(=O)CI | -17.1% (inactive) | – |
| O=[N+]([O-])c1ccccc1CCl | 8.28% (inactive) | – |
| Brc1ccc(Oc2ccccc2)cc1 | – | inactive |
| Nc1ccc([N+](=O)[O-])cc1[N+](=O)[O-] | -9.51% (inactive) | – |

| Structure (SMILES) | activity, negative = inhibition | Potency |
| --- | --- | --- |
| CCCC(=O)Cl | 3.19% (inactive) | – |
| O=C(CBr)c1ccccc1 | -3.14% (inactive) | – |
| O=C=Nc1ccc(Cl)cc1 | 1.3% (inactive) | – |
| COC(=O)C(Cl)C(=O)OC | 2.86% [at 52.9 µM] (inactive) | – |
| O=C1C(Cl)C(CCl)CN1c1cccc(C(F)(F)F)c1 (stereo not given) | -1.89% (inactive) | – |
| CNP(=O)(OC)Oc1ccc(C(C)(C)C)cc1Cl (stereo not given) | – | 71 µM (active) |
| C=C(C#N)CCC#N | -0.436% (inactive) | – |
| CCCCc1c(C)nc(NCC)nc1OS(=O)(=O)N(C)C | -5.72% (inactive) | – |
| CCCCN=C=O | 1.99% (inactive) | – |
| CN1C(=O)C(O)N=C(c2ccccc2)c2cc(Cl)ccc21 (stereo not given) | -10.1% (inactive) | – |
| C=CC(=O)NCNC(=O)C=C | -0.205% (inactive) | – |
| CC/C(=N\OC/C=C/Cl)C1=C(O)CC(C2CCOCC2)CC1=O (stereo not given) | -1.85% (inactive) | – |
| ClC=C(Cl)Cl | 1.2% (inactive) | – |
| CC(C)(CCl)C(=O)Cl | 0% (inactive) | – |
| COC(=O)C(C)N(C(=O)Cc1ccccc1)c1c(C)cccc1C (stereo not given) | 0.894% (inactive) | – |
| NNC(=O)c1cccnc1 | -0.307% (inactive) | – |
| CCC(Br)(CC)C(=O)NC(N)=O | 8.09% (inactive) | – |
| IC(I)=C(I)I | 12.4% (inactive) | – |
| ClCc1ccccc1 | 2.22% (inactive) | – |
| COCCOCCO | 5.35% (inactive) | – |
